# Results published in article PMC9838217, “Structure of SALL4 zinc finger domain reveals link between AT-rich DNA binding and Okihiro syndrome”.
# Where a chain is given by its changes, count along the chain named.
# What was measured:
# Test in all cases: HT-SELEX; high values mean tight binding
# Details in all cases: protein: recombinant; vector His6-GST; dsDNA, one strand shown
# SALL4 ZFC4 WT (HT-SELEX) = biological target: T1, SALL4 ZFC4 WT (HT-SELEX) (Mus musculus, UniProt Q8BX22 870-940)
# T1 sequence: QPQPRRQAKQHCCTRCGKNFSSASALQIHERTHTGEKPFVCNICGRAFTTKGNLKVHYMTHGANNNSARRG
# Outline: (§1)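 For each canonical k-mer, binding signal is the read fraction as fold change versus the initial random library. Data came from up to 6 triplicate cycles in which purified recombinant mouse SALL4 zinc finger cluster 4 (residues 870–940, 1 µg) was incubated 10 min at room temperature with library DNA (1.5 µg first cycle, 200 ng later) in 100 µl of 10 mM Tris–HCl pH 7.5, 50 mM NaCl, poly(dI-dC), DTT, followed by Ni2+ bead capture, PCR amplification, MiSeq sequencing and a 6-mer scan.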
# [1] = biological target: T2, SALL4 ZFC4 R900W (HT-SELEX) (Mus musculus, UniProt Q8BX22 870-940, R900W)
# T2 sequence: T1 sequence with R31W
# Outline: as §1
# [2] = biological target: T3, SALL4 ZFC4 G921D (HT-SELEX) (Mus musculus, UniProt Q8BX22 870-940, G921D)
# T3 sequence: T1 sequence with G52D
# Outline: as §1
Sequence,binding signal (SALL4 ZFC4 WT (HT-SELEX)) [fold-change vs cycle 0],binding signal [1] [fold-change vs cycle 0],binding signal [2] [fold-change vs cycle 0]
GCTACC,0.35 ± 0.0217,0.419 ± 0.0155,0.543 ± 0.0413
ACGATG,0.719 ± 0.0288,0.794 ± 0.00845,0.87 ± 0.00912
ATAAAT,4.06 ± 0.373,2.56 ± 0.158,2.19 ± 0.239
AGAAGA,1.43 ± 0.0638,1.64 ± 0.118,1.47 ± 0.162
ATCGCA,0.515 ± 0.00556,0.522 ± 0.0161,0.667 ± 0.0619
ACCAGG,0.477 ± 0.0177,0.564 ± 0.0161,0.658 ± 0.055
CGGGTA,0.363 ± 0.0204,0.435 ± 0.0153,0.521 ± 0.0456
CCTTCA,0.899 ± 0.0192,1.05 ± 0.0389,1.06 ± 0.0107
AGTACG,0.724 ± 0.0595,0.83 ± 0.0465,0.871 ± 0.0406
ATCAGC,0.664 ± 0.0167,0.738 ± 0.048,0.836 ± 0.0337
GCTTTA,0.998 ± 0.0694,,1.11 ± 0.0337
CAAATG,1.063 ± 0.0102,,1.17 ± 0.0276
ATGGAG,0.932 ± 0.0365,,1.04 ± 0.0381
CATAGA,1.37 ± 0.0454,,1.34 ± 0.0648
CACTAA,1.22 ± 0.0467,1.38 ± 0.0225,1.29 ± 0.0518
ATCAGA,1.37 ± 0.0717,1.43 ± 0.0639,1.38 ± 0.109
GGCATA,0.502 ± 0.0157,0.562 ± 0.025,0.668 ± 0.0401
AAAAAG,1.57 ± 0.0619,1.68 ± 0.0943,1.52 ± 0.129
ACAAAC,1.07 ± 0.057,,1.23 ± 0.0372
ACATCG,0.64 ± 0.0291,0.729 ± 0.00758,0.829 ± 0.0505
CACTCA,0.83 ± 0.0249,0.928 ± 0.0236,0.995 ± 0.0233
ATCCCC,0.549 ± 0.0564,0.604 ± 0.0359,0.664 ± 0.0449
GAATTA,2.39 ± 0.113,1.95 ± 0.0992,1.75 ± 0.12

Sequence,binding signal (SALL4 ZFC4 WT (HT-SELEX)) [fold-change vs cycle 0],binding signal [1] [fold-change vs cycle 0],binding signal [2] [fold-change vs cycle 0]
CCAATA,1.24 ± 0.0729,,1.22 ± 0.0438
ACCAAT,1.25 ± 0.0373,,1.33 ± 0.0543
TAAGAA,2.2 ± 0.0931,,1.87 ± 0.231
GAGTGC,0.332 ± 0.0145,0.398 ± 0.019,0.554 ± 0.055
AAAACT,1.7 ± 0.107,,1.57 ± 0.146
GGAAGA,0.939 ± 0.0256,,1.12 ± 0.0151
CACTCC,0.513 ± 0.0257,0.603 ± 0.0288,0.684 ± 0.0287
ATGCAA,1.2 ± 0.113,,1.18 ± 0.0528
AAACCT,1.23 ± 0.0691,,1.34 ± 0.0704
ATACCA,1.39 ± 0.0502,,1.35 ± 0.0639
ATTAAA,3.73 ± 0.281,2.54 ± 0.18,2.14 ± 0.26
ATTGTG,1.1 ± 0.0622,,1.18 ± 0.0673
AGGATG,0.903 ± 0.0399,,1.04 ± 0.0274
AAATGG,1.11 ± 0.029,,1.16 ± 0.0413
AAATAC,1.75 ± 0.12,1.68 ± 0.0912,1.59 ± 0.0866
ATTTGG,1.02 ± 0.0576,,1.1 ± 0.038
GTCCAC,0.374 ± 0.044,0.454 ± 0.026,0.569 ± 0.0681
ACGTAT,1.2 ± 0.0268,1.28 ± 0.0492,1.23 ± 0.0551
ATAGCA,1.2 ± 0.0655,,1.23 ± 0.0807
GTTTAA,1.69 ± 0.0773,1.79 ± 0.0911,1.63 ± 0.153
ACATGG,0.798 ± 0.0238,0.918 ± 0.032,0.959 ± 0.0218
ACAAAT,1.82 ± 0.0876,1.76 ± 0.0787,1.61 ± 0.106
ACGAAA,1.04 ± 0.0604,,1.11 ± 0.0388

Sequence,binding signal (SALL4 ZFC4 WT (HT-SELEX)) [fold-change vs cycle 0],binding signal [1] [fold-change vs cycle 0],binding signal [2] [fold-change vs cycle 0]
CCCTCC,0.318 ± 0.0193,0.362 ± 0.0224,0.457 ± 0.0716
GGAAAA,1.11 ± 0.0508,1.13 ± 0.0572,1.12 ± 0.0269
ACTCCA,0.896 ± 0.0264,,1.03 ± 0.0296
GAGATA,1.52 ± 0.0868,1.54 ± 0.105,1.45 ± 0.133
CACCCG,,0.244 ± 0.0244,0.342 ± 0.0506
CGGTGC,,0.129 ± 0.00419,0.238 ± 0.0719
AGAGCG,,0.324 ± 0.0123,0.489 ± 0.067
GGCCGA,,0.0868 ± 0.00648,0.196 ± 0.0603
ACGCCC,,0.137 ± 0.0108,0.25 ± 0.0577
TGCCCA,,0.29 ± 0.00772,0.437 ± 0.0679
GGCGCC,,0.0274 ± 0.00854,0.102 ± 0.0477
CGGTCC,,0.209 ± 0.0179,0.324 ± 0.081
CGCCTA,,0.26 ± 0.0104,0.413 ± 0.0625
CGCTGC,,0.0919 ± 0.0151,0.201 ± 0.0834
CTGCGA,,0.28 ± 0.0255,0.404 ± 0.0745
GCGACA,,0.186 ± 0.0276,0.338 ± 0.0565
AGTCGG,,0.367 ± 0.00833,0.499 ± 0.0416
CCACGG,,0.219 ± 0.0185,0.334 ± 0.0695
CCCGGG,,0.132 ± 0.0102,0.234 ± 0.0711
GGGCCC,,0.0676 ± 0.00899,0.178 ± 0.0632
GCCCCC,,0.107 ± 0.0111,0.213 ± 0.0572
ACTGCC,,0.333 ± 0.0151,0.469 ± 0.0726
CCAGCC,,0.149 ± 0.0151,0.273 ± 0.0654

Sequence,binding signal (SALL4 ZFC4 WT (HT-SELEX)) [fold-change vs cycle 0],binding signal [1] [fold-change vs cycle 0],binding signal [2] [fold-change vs cycle 0]
GCGACC,,0.112 ± 0.0125,0.237 ± 0.0806
GGCGTA,,0.242 ± 0.0221,0.377 ± 0.0541
GGCGAA,,0.216 ± 0.00992,0.36 ± 0.0782
CGGGAG,,0.27 ± 0.0161,0.381 ± 0.0867
GGCAAC,,0.322 ± 0.0219,0.438 ± 0.0577
CCCGAC,,0.183 ± 0.0155,0.308 ± 0.0677
CCGCAC,,0.118 ± 0.0077,0.22 ± 0.0597
ACGGCC,,0.0993 ± 0.00797,0.206 ± 0.0649
CGGCAC,,0.0866 ± 0.0073,0.207 ± 0.0784
CCGCCA,,0.105 ± 0.00392,0.218 ± 0.0543
ACCCCC,,0.324 ± 0.0114,0.419 ± 0.0596
CCGGAC,,0.195 ± 0.02,0.305 ± 0.0661
CATGCG,,0.296 ± 0.011,0.441 ± 0.076
CCGGAG,,0.255 ± 0.0305,0.352 ± 0.0596
CCAGCG,,0.131 ± 0.0133,0.245 ± 0.0689
AAGCCC,,0.353 ± 0.015,0.475 ± 0.062
ACCGCG,,0.099 ± 0.00138,0.205 ± 0.0665
GCGCAA,,0.123 ± 0.00425,0.249 ± 0.0828
ACCCCG,,0.242 ± 0.00886,0.353 ± 0.0765
CAGCGC,,0.0744 ± 0.00642,0.177 ± 0.0788
CCTGCC,,0.172 ± 0.00852,0.294 ± 0.0738
